23 molecules from PubChem BioAssay (EPA / NIEHS) can be followed below.

What is called AC50 is the concentration giving half of the maximal activity seen.

Inconclusive results are not listed. Activity calls are given as the source filed them. The calls were made as follows: active = hit-call score of the fitted dose curve at least 0.9, where 1 is the maximum; inconclusive = response in the unintended direction; inactive = score below 0.9.

Assay [1] concerns the target Glycogen synthase kinase-3 beta (Homo sapiens) (UniProt P49841). The assay is described as follows: NVS_ENZ_hGSK3b: NovaScreen (NVS) Enzymatic Assay for human Glycogen Synthase Kinase-3 beta (GSK3b) (AID 2283165). The gist of the method: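 Recombinant enzyme with specific fluorescent substrate, 1 h, product separated by electrophoretic mobility shift. Primary duplicate screen at 25 uM; actives (e.g. 30% inhibition) followed in singleton concentration-response to 50 uM. Signal loss fitted versus DMSO.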

For assay [2], the target named is Collagenase 3 (Homo sapiens) (UniProt P45452). As to the kind of experiment: NVS_ENZ_hMMP13: NovaScreen (NVS) Enzymatic Assay for human Matrix Metalloproteinase-13 (MMP13) (AID 2283182). The essentials:
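Recombinant MMP13 cleaving fluorescent substrate, cell-free, measured 1 h after dosing. Primary duplicate screen at 25 uM; actives tested in concentration-response up to 50 uM; loss of signal relative to DMSO.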

The target in assay [3] is human Matrix Metalloproteinase-7 (MMP7), MMP7 (gene 4316) (UniProt P09237). As to the kind of experiment: NVS_ENZ_hMMP7: NovaScreen (NVS) Enzymatic Assay for human Matrix Metalloproteinase-7 (MMP7) (AID 2283183). The protocol: NVS_ENZ_hMMP7 is a biochemical, single-readout assay that uses extracted gene-proteins in a cell-free assay. Measurements were taken 1 hour after chemical dosing in a 96-well plate.NVS_ENZ_hMMP7 is one of one assay component(s) measured or calculated from the NVS_ENZ_hMMP7 assay. It is designed to make measurements of enzyme activity, a form of enzyme reporter, as detected with fluorescence intensity signals by Fluorescence technology.Data from the assay component NVS_ENZ_hMMP7 was analyzed into 1 assay endpoint. This assay endpoint, NVS_ENZ_hMMP7, was analyzed in the positive analysis fitting direction relative to DMSO as the negative control and baseline of activity. Using a type of enzyme reporter, loss-of-signal activity can be used to understand changes in the enzymatic activity as they relate to the gene MMP7. Furthermore, this assay endpoint can be referred to as a primary readout, because this assay has produced multiple assay endpoints where this one serves a enzymatic activity function. To generalize the intended target to other relatable targets, this assay endpoint is annotated to the protease intended target family, where the subfamily is matrix metalloproteinase.
(§1) Binding assays used specific radioligands (tritiated, iodinated) with non-radioactive competitive displacement ligands in agonist or antagonist protocols (as indicated) and various reference compounds and inhibitors to titrate specific binding to receptors and transporters. Most enzyme assays (CYPs, kinases, phosphatases, proteases, HDACs) used recombinant protein and specific substrates (fluorescence mostly, some colorimetric and radioactive) and inhibitors, followed by a biochemical separation of substrate and product. All assays for the biochemical HTS were initially run in duplicate at a single concentration (10 uM for CYP450 assays and 25 uM for all others). Assay-chemical combinations meeting a pre-defined threshold (e.g., 30% inhibition and other criteria defined below) were then run in singleton concentration-response format with maximum concentration of 20 uM for CYPs and 50 uM for all others. Each assay was run with positive and negative controls, and concurrent controls on every plate. The follow-up (secondary) screen tested active chemical-pairs in concentration series, as well as a few additional assays not tested in the primary screen, some selected negative inactives, and several cases re-run in the concentration series for confirmatory purposes.

Assay [4] has as its target human Matrix Metalloproteinase-2 (MMP2), MMP2 (gene 4313) (UniProt P08253). The assay is described as follows: NVS_ENZ_hMMP2: NovaScreen (NVS) Enzymatic Assay for human Matrix Metalloproteinase-2 (MMP2) (AID 2283184). The gist of the method: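 Cell-free recombinant MMP2 activity with a fluorescent substrate, read 1 h after dosing. Primary screen in duplicate at 25 uM; actives then run in concentration series; loss of signal fitted versus DMSO.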

For assay [5], the target named is human Janus Kinase 2 (Jak2), JAK2 (gene 3717) (UniProt O60674). As to the kind of experiment: NVS_ENZ_hJak2: NovaScreen (NVS) Enzymatic Assay for human Janus Kinase 2 (Jak2) (AID 2283169). The essentials: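 Cell-free recombinant human JAK2 enzyme activity assay, fluorescence/electrophoretic mobility shift read 1 h after dosing. Screened in duplicate at 25 uM, then concentration-response up to 50 uM; activity as signal loss relative to DMSO.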

Assay [6] concerns the target human LYN Proto-Oncogene, Src family Tyrosine Kinase (LynA), LYN (gene 4067) (UniProt P07948). The assay is described as follows: NVS_ENZ_hLynA: NovaScreen (NVS) Enzymatic Assay for human LYN Proto-Oncogene, Src family Tyrosine Kinase (LynA) (AID 2283173). As to the method:
NVS_ENZ_hLynA is a biochemical, single-readout assay that uses extracted gene-proteins in a cell-free assay. Measurements were taken 1 hour after chemical dosing in a 384-well plate.NVS_ENZ_hLynA is one of one assay component(s) measured or calculated from the NVS_ENZ_hLynA assay. It is designed to make measurements of enzyme activity, a form of enzyme reporter, as detected with fluorescence intensity signals by Fluorescence and electrophoretic mobility shift technology.Data from the assay component NVS_ENZ_hLynA was analyzed into 1 assay endpoint. This assay endpoint, NVS_ENZ_hLynA, was analyzed in the positive analysis fitting direction relative to DMSO as the negative control and baseline of activity. Using a type of enzyme reporter, loss-of-signal activity can be used to understand changes in the enzymatic activity as they relate to the gene LYN. Furthermore, this assay endpoint can be referred to as a primary readout, because this assay has produced multiple assay endpoints where this one serves a enzymatic activity function. To generalize the intended target to other relatable targets, this assay endpoint is annotated to the kinase intended target family, where the subfamily is non-receptor tyrosine kinase.
as §1

The target of assay [7] is Mitogen-activated protein kinase 3 (Homo sapiens) (UniProt P27361). As to the kind of experiment: NVS_ENZ_hMAPK3: NovaScreen (NVS) Enzymatic Assay for human Mitogen-Activated Protein Kinase 3 (MAPK 3) (AID 2283177). The essentials: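 Cell-free enzymatic assay with recombinant protein and specific substrate; fluorescence and electrophoretic mobility shift read-out 1 h after dosing. Primary screen duplicate at 25 uM; actives then run in concentration-response up to 50 uM, loss of signal versus DMSO.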

The target of assay [8] is human Insulin Receptor (InsR), INSR (gene 3643) (UniProt P06213). The assay is described as follows: NVS_ENZ_hInsR: NovaScreen (NVS) Enzymatic Assay for human Insulin Receptor (InsR) (AID 2283168). The essentials:
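Fluorescent substrate phosphorylation by recombinant kinase, product resolved by electrophoretic mobility shift, read 1 h after dosing. Screened in duplicate at 25 uM; hits (e.g., 30% inhibition) run in concentration-response to 50 uM; DMSO as baseline.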

human Janus Kinase 2 (Jak2), JAK2 (gene 3717), sequence (O60674 whole entry, looked up): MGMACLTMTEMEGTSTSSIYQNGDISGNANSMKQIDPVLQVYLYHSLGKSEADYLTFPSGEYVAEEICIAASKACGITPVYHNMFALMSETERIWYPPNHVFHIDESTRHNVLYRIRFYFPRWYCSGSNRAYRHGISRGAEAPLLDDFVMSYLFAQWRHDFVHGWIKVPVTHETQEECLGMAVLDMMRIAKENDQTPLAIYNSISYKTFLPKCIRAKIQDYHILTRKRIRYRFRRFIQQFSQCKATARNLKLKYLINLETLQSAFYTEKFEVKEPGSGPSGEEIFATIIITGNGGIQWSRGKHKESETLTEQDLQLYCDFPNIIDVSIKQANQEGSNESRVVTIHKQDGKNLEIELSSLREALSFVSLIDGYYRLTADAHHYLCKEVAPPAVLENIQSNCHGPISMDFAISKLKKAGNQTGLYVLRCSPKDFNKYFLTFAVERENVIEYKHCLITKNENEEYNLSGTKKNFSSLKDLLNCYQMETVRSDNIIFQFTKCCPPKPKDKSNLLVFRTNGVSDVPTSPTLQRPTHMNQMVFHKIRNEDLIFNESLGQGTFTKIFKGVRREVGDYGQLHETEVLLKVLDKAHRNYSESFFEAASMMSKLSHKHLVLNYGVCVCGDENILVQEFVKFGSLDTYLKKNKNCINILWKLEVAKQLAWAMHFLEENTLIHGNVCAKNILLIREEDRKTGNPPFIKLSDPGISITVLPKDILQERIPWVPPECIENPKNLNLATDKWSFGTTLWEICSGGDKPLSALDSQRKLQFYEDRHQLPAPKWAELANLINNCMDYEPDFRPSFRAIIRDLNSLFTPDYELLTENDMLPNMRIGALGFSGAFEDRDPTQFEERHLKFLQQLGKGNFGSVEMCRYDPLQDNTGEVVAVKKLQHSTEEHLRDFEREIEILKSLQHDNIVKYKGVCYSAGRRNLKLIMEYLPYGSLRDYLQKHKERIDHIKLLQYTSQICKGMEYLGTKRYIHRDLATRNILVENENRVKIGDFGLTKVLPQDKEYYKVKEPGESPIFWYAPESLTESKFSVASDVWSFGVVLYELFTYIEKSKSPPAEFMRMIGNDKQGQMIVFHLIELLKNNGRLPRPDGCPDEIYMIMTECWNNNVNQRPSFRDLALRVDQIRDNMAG
Glycogen synthase kinase-3 beta (Homo sapiens), sequence (P49841 whole entry, looked up): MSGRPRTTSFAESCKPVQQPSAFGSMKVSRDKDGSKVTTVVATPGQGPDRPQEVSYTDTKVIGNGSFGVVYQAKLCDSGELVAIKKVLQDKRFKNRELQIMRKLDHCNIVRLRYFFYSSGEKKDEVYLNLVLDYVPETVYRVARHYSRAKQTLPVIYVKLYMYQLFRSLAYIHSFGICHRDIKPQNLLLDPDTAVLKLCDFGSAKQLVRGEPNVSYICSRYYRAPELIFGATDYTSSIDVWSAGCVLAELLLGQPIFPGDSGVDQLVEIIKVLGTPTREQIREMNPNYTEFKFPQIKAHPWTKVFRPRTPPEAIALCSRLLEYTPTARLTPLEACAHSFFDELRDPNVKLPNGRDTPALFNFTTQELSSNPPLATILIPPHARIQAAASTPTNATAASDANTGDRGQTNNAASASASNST
human Insulin Receptor (InsR), INSR (gene 3643), sequence (P06213 whole entry, looked up): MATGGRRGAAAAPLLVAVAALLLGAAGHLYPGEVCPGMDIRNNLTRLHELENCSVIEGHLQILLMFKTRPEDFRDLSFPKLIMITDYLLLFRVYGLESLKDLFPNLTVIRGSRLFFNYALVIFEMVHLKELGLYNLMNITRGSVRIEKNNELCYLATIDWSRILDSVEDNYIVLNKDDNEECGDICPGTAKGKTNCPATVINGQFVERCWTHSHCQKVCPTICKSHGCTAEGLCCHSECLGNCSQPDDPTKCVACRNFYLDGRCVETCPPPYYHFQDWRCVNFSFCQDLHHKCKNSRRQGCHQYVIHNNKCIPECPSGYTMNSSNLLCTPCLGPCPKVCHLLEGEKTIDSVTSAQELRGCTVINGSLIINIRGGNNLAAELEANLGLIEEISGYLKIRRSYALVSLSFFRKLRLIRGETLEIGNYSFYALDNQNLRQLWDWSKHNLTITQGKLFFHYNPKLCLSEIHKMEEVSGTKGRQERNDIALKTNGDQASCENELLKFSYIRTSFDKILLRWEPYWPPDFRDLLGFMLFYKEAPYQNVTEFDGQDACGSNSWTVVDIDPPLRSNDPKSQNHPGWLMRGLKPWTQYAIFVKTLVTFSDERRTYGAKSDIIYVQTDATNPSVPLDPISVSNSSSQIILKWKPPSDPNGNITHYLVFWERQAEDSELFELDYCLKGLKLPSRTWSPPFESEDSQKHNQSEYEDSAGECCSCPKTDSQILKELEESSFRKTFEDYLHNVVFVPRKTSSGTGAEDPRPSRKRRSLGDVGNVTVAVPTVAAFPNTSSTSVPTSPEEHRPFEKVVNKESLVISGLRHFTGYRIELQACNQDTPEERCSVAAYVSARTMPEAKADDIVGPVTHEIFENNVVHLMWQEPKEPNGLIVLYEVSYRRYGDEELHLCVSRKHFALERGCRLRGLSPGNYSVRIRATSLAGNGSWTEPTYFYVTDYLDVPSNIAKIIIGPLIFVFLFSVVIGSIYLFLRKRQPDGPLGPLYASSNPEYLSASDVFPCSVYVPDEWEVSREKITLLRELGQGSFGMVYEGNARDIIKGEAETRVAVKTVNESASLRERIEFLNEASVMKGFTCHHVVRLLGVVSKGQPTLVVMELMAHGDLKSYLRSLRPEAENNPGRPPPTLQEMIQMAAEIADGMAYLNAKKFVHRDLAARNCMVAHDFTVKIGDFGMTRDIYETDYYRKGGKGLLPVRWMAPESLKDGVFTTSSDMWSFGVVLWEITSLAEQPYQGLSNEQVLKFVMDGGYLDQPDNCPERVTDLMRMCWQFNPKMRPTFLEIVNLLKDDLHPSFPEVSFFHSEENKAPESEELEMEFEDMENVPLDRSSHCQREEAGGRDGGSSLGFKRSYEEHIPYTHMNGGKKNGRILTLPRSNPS
human Matrix Metalloproteinase-7 (MMP7), MMP7 (gene 4316), sequence (P09237 whole entry, looked up): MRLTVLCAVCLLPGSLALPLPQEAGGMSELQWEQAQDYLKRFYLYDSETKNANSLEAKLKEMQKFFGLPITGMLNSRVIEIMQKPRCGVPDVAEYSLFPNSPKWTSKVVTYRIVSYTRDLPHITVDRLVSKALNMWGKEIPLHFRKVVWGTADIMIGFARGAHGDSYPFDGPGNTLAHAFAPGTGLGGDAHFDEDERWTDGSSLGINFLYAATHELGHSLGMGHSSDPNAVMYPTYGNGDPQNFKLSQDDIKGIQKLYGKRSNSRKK
human Matrix Metalloproteinase-2 (MMP2), MMP2 (gene 4313), sequence (P08253 whole entry, looked up): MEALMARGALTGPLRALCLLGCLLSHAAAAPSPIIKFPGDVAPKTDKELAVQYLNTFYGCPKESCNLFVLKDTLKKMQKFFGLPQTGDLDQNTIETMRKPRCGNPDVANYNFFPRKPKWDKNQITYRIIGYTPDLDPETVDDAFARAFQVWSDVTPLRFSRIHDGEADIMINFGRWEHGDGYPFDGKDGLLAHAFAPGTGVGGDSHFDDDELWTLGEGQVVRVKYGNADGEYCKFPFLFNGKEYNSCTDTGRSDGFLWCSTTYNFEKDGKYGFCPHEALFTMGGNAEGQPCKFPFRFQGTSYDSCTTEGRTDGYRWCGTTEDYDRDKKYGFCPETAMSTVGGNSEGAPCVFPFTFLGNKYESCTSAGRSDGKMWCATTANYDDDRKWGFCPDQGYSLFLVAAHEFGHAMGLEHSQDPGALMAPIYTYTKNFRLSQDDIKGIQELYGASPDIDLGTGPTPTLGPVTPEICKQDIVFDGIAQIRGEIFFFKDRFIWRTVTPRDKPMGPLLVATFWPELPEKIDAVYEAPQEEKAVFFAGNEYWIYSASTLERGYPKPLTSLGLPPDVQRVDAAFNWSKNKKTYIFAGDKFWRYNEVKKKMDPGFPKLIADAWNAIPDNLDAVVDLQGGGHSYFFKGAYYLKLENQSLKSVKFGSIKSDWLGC
human LYN Proto-Oncogene, Src family Tyrosine Kinase (LynA), LYN (gene 4067), sequence (P07948 whole entry, looked up): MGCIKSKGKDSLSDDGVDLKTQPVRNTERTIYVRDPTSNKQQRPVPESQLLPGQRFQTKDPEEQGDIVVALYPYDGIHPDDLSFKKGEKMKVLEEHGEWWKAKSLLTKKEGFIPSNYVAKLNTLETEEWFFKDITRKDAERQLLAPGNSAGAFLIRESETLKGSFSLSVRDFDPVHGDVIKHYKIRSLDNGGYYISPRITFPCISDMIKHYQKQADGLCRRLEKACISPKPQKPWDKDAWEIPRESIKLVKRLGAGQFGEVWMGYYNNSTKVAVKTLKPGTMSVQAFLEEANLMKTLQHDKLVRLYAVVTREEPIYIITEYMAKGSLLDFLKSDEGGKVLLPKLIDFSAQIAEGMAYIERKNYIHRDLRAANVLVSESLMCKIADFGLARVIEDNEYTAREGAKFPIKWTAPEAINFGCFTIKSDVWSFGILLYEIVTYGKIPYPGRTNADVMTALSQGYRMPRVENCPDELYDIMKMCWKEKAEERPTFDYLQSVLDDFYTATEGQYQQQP
Mitogen-activated protein kinase 3 (Homo sapiens), sequence (P27361 whole entry, looked up): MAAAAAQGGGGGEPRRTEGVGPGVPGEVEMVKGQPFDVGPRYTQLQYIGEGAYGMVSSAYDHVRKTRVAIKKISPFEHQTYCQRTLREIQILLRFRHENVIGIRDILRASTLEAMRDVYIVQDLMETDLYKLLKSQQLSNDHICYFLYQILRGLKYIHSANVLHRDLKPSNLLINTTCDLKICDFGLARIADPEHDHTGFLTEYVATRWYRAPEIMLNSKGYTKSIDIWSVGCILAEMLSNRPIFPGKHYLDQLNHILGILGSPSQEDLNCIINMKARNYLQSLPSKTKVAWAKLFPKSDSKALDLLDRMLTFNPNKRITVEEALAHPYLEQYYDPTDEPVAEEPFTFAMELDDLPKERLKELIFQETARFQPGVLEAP

Turning to `Nc1nc(=S)c2[nH]cnc2[nH]1`, the outcome in assay [1] and in assay [3] was inactive. Also, the AC50 in assay [2] was 27.1 µM (active); in assay [4], 18.8 µM (active).
In the case of `CN(C)C(=O)NC1(c2ccccc2)CCN(CCC[C@]2(c3ccc(Cl)c(Cl)c3)CCCN(C(=O)c3ccccc3)C2)CC1`, the result in assay [1], in assay [5], in assay [6] and in assay [7] was inactive.
`O=C(Oc1ccccc1)c1cccc(C(=O)Oc2ccccc2)c1`: the molecule was classed as inactive in assay [1] and in assay [5].
As to `C/C=C/c1ccc(OC)cc1`, the result in assay [1] was inactive.
In the case of `CC(N)=O`, in assay [8], the result was inactive.
As to `Cc1occc(=O)c1O`, the molecule was called inactive in assay [1].
With `Oc1ccc(O)cc1`, in assay [1], the outcome was inactive.
On to `O=C1OC(c2ccc(O)cc2)(c2ccc(O)cc2)c2ccccc21`, for which the outcome in assay [1] was inactive.
`CCOCCOCCO`: in assay [1], the molecule was called inactive.
Turning to `CCCC(=O)O`, in assay [1], the molecule was called inactive.
Consider `CCc1cc(C2=C(C(=O)O)N(c3ccccc3C(F)(F)F)S(=O)(=O)c3ccccc32)cc2c1OCO2`, for which the molecule was called inactive in assay [1] and in assay [3]. Further, in assay [2], the AC50 is 29.6 µM (active).
For the molecule `O=C(O)CN(CC(=O)O)CC(=O)O`, the molecule was called inactive in assay [1].
As to `COC(=O)CCCC(=O)OC`, the molecule was called inactive in assay [1].
As to `S=c1[nH]c2ccccc2s1`, the result in assay [1] was inactive.
On to `C=CCc1ccc(OC)c(OC)c1`, for which the call in assay [1] was inactive.
Take `O=NO`: the call in assay [1] was inactive.
`COc1ccc(OC(F)(F)F)cc1CN[C@H]1CCCN[C@H]1c1ccccc1`: the result in assay [1] and in assay [5] was inactive.
`CC(C)COC(=O)CCCCC(=O)OCC(C)C`: the outcome in assay [5] was inactive.
For the molecule `CC1(C)C(=O)NC(=O)N1CO`, the outcome in assay [1] was inactive.
As for `NC1CCCCC1`, the call in assay [1] was inactive.
`CCCCC(CC)COC(=O)CCCCCCCC(=O)OCC(CC)CCCC` (centres undefined): the molecule was called inactive in assay [8].
Turning to `c1ccc2occc2c1`, the molecule was called inactive in assay [1] and in assay [4].
For `CC(C)c1cccc(C(C)C)c1NC(=O)NS(=O)(=O)c1cc(C(C)(C)O)co1`, the molecule was called inactive in assay [1].
